Consider 74 molecules from PubChem BioAssay AID652115 (Broad Institute, 2013).

What is called inhibition is the change of the read-out against control, counted positive when it falls.

Where “and” joins values, the source holds several entries; their conditions need not be identical. Identical values can stand only once. The campaign covered roughly 330,000 compounds. About 3,800 (1.2%) were called active. No stated cut-off is given here; in the data, active means inhibition above about 15%; inconclusive means no clear call, values can overlap the other calls; inactive means below that. This excerpt belongs to a sample that is enriched for actives. More than one record can exist for a structure, and the calls need not agree.

NAD-dependent protein deacylase sirtuin-5, mitochondrial (Homo sapiens), sequence (Q9NXA8 whole entry, looked up): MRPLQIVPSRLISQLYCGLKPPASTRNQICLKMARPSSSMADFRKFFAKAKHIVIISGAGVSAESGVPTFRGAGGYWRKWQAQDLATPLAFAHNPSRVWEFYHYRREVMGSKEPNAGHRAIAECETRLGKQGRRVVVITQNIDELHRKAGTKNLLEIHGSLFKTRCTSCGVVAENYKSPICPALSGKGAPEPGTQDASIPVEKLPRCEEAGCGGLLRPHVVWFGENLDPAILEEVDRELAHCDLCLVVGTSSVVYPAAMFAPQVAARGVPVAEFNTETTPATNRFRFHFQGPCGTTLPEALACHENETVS

This experiment concerns the target NAD-dependent protein deacylase sirtuin-5, mitochondrial (Homo sapiens) (UniProt Q9NXA8). As to the kind of experiment: SIRT5 desuccinylase inhibitors, primary screen, biochemical, fluorescence imaging, single point, set 5 (AID 652115). The conditions noted are these: Purified SirT5, succinyl-peptide AMC, trypsin-coupled fluorescence; at 15 µM; stronger effect = higher value.
On to `CCCNC(=O)N1[C@H](CO)[C@@H](c2ccc(-c3ccc(C(=O)N(C)C)cc3)cc2)[C@@H]1C#N`, for which the inhibition was 5.61% (inactive).

Consider `COc1ccc(NC(=O)CSc2ccc(-c3ccco3)nn2)c(OC)c1`, for which the inhibition is -1.12% (inactive). The value for `CO[C@H]1CN(C)C(=O)c2ccc(NC(=O)Nc3c(C)noc3C)cc2OC[C@@H](C)NC[C@H]1C` was -5.86% (inactive).

With `COc1ccc(Cn2c(=S)[nH]c3cc(C(=O)NCCCN4CCOCC4)ccc3c2=O)cc1`, the inhibition was -1.07% (inactive). The value for `COc1ccc2c3c([nH]c2c1)[C@H](CO)N(C(=O)C1CCCCC1)CC31CCN(C(=O)c2ccncc2)CC1` was -1.36% (inactive); that for `C[C@H]1CN([C@@H](C)CO)C(=O)c2cccc(NS(=O)(=O)c3cccs3)c2O[C@H]1CN(C)Cc1ccc(C(=O)Nc2ccccc2N)cc1` was 5.63% (inactive). For the molecule `C[C@@H]1CN([C@@H](C)CO)S(=O)(=O)c2ccc(C#CCN(C)C)cc2O[C@@H]1CN(C)S(=O)(=O)c1cccc(F)c1`, the inhibition is 2.43% (inactive).

With `CCCCNC(=O)C[C@@H]1C[C@@]2(C(=O)OCC)CCC=C2N(Cc2ccco2)C1=O`, the inhibition was 4.42% (inactive). The value for `C[C@@H]1CN([C@H](C)CO)C(=O)Cc2cc(NC(=O)Nc3ccc(F)cc3)ccc2O[C@@H]1CN(C)Cc1ccc2c(c1)OCO2` was 32.7% (active); that for `CCC(=O)N1CC(=O)N2[C@H](CO)[C@@H](c3ccc(-c4ccc(C(=O)N(C)C)cc4)cc3)[C@H]2C1` was -3.02% (inactive); that for `CCCNC(=O)N1CC(=O)N2[C@H](CO)[C@@H](c3ccc(-c4ccc(F)cc4)cc3)[C@H]2C1` was 4.11% (inactive). The value for `C[C@@H]1CN([C@@H](C)CO)C(=O)c2cccc(NC(=O)c3cnccn3)c2O[C@H]1CN(C)Cc1ccc(C(=O)O)cc1` was -1.49% (inactive); that for `COc1ccc(-c2ocnc2C(=O)Nc2ccc3c(c2)CCC3)cc1` was 22.1% (active); that for `CCOC(=O)[C@]12CCCC=C1N(CCC1=CCCCC1)C(=O)[C@H](CC(=O)N1CCSCC1)C2` was 0.458% (inactive). The value for `CC(C)CC#Cc1cnc2c(c1)C(=O)N([C@@H](C)CO)C[C@@H](C)[C@@H](CN(C)S(=O)(=O)c1cccs1)O2` was 3.74% (inactive). Turning to `C[C@@H]1CN([C@H](C)CO)S(=O)(=O)c2ccc(C#C[C@@H](C)O)cc2O[C@@H]1CN(C)Cc1ccc(-c2ccccc2)cc1`, the inhibition is 27% (active) and 4.33% (inactive) and -0.184% (inactive). The value for `Cc1ccc(-c2cnc3c(c2)C(=O)N([C@@H](C)CO)C[C@H](C)[C@H](CN(C)C(=O)c2cccnc2)O3)cc1` was 1.09% (inactive); that for `CNC(=O)C[C@@H]1CC[C@@H]2[C@H](COc3ccc(NC(=O)Nc4ccccc4)cc3C(=O)N2C)O1` was 5.7% (inactive); that for `COCOCCn1cc(CN2CCS(=O)(=O)N(Cc3ccc(-c4ccccc4)cc3)C(CC(C)C)C2=O)nn1` (centres undefined) was -0.714% (inactive). The value for `COc1ccccc1NC(=O)N(C)C[C@H]1Oc2cc(Br)ccc2S(=O)(=O)N([C@H](C)CO)C[C@@H]1C` was -3.29% (inactive) and -0.792% (inactive). As for `COc1ccccc1-c1cn(CC[C@@H]2CC[C@@H](NC(=O)c3ccccc3F)[C@H](CO)O2)nn1`, the inhibition is -1.68% (inactive). The value for `COC(=O)C[C@H]1CC[C@H]2[C@@H](COc3ccc(NC(=O)C4CC4)cc3C(=O)N2C)O1` was 4.29% (inactive). For `CC(=O)c1ccc(NC(=O)Cn2c(=O)oc3ccccc32)cc1`, the inhibition is -1.5% (inactive). The value for `COc1ccc(S(=O)(=O)N(C)C[C@@H]2OCCCC[C@@H](C)Oc3ccc(NS(=O)(=O)c4ccccc4)cc3C(=O)N([C@@H](C)CO)C[C@H]2C)cc1` was 4.81% (inactive); that for `COc1ccc(C[C@@H]2CCc3cnnn3COC[C@H](c3ccccc3)NC2=O)cc1` was 2.11% (inactive). The value for `COc1ccc(CN(C)C[C@H]2Oc3c(NS(=O)(=O)c4ccccc4)cccc3C(=O)N([C@@H](C)CO)C[C@H]2C)cc1` was 26.9% (active). Take `COc1ccc2c3c(n(C)c2c1)[C@H](CO)N(C(C)=O)CC31CN(C(=O)c2cnccn2)C1`: the inhibition was -3.27% (inactive). The value for `CC(=O)Nc1ccc2c3c(ccc([N+](=O)[O-])c13)CC2` was -1.7% (inactive); that for `CCOC(=O)c1c(NC(=O)C2(C)Cc3ccccc3C(=O)O2)sc2c1CCCC2` (centres undefined) was -3.61% (inactive). The value for `C[C@@H](NC(=O)C[C@H]1C[C@H]2c3cc(NC(=O)Nc4ccccc4F)ccc3O[C@H]2[C@@H](CO)O1)c1ccccc1` was 2.15% (inactive); that for `CC(C)NC(=O)N(C)C[C@H]1Oc2ncc(-c3ccc(C(=O)N(C)C)cc3)cc2C(=O)N([C@H](C)CO)C[C@H]1C` was -4.27% (inactive). The value for `COc1cc(C)c(CN2CCN(C(=O)CCC(=O)c3ccc(C)s3)CC2)cc1OC` was 19.2% (active).

As to `C[C@H]1CN([C@@H](C)CO)S(=O)(=O)c2ccc(C3=CCCC3)cc2O[C@H]1CN(C)C(=O)Nc1ccc2c(c1)OCO2`, the inhibition was 16.2% (active).

On to `COCCCNC(=S)N(Cc1ccccc1)Cc1ccc(F)cc1`, for which the inhibition is 15.1% (active). The value for `C[C@H](CO)N1C[C@H](C)[C@H](CN(C)S(=O)(=O)c2ccc(F)cc2)OCCCC[C@H](C)Oc2ccc(NS(=O)(=O)c3ccc(Cl)cc3)cc2C1=O` was 17.6% (active); that for `C[C@H](CO)N1C[C@H](C)[C@H](CN(C)C(=O)Nc2ccc(F)cc2)OCCCC[C@H](C)Oc2ccc(NC(=O)CCC(F)(F)F)cc2C1=O` was -0.898% (inactive); that for `O=C(Nc1nnc(C2CC2)s1)c1cc(Cl)sc1Cl` was -1.4% (inactive). The value for `COCC(=O)N1CC2(C1)[C@H](c1ccc(-c3cccc(F)c3)cc1)[C@@H](CO)N2C(=O)COC` was -3.18% (inactive); that for `CN1C(=O)c2cc(NC(=O)Cc3cccs3)ccc2OC[C@@H]2O[C@@H](CC(=O)N[C@@H]3CCN(Cc4ccccc4)C3)CC[C@H]21` was -2.4% (inactive).

As for `Cc1ccc(C(=O)NCC(=O)NC2CC2)cc1`, the inhibition was -1.54% (inactive). The value for `CO[C@@H]1CC[C@@H]2CCOc3c(C#N)cccc3C(=O)N(C)C[C@@H](C)C(=O)N(C)C[C@@H]1O2` was 0.964% (inactive). The value for `Cc1ccc(NS(=O)(=O)c2ccc(N/N=C/c3ccccc3OCC(=O)O)c([N+](=O)[O-])c2)c(C)c1` was -2.15% (inactive); that for `Cc1cccnc1C(NC(=O)C1CCN(Cc2ccc(Cl)c(Cl)c2)CC1)c1ccc(Cl)cc1` (centres undefined) was 0.115% (inactive); that for `CN(C)CC(=O)Nc1ccc2c(c1)[C@H]1C[C@H](CC(=O)NCc3ccccc3)O[C@@H](CO)[C@H]1O2` was -5.86% (inactive). With `COC(=O)C(CC#Cc1ccc2c(c1)[C@]1(C(=O)N2)[C@H](c2ccc(O)cc2)N2[C@H](c3ccccc3)[C@H](c3ccccc3)OC(=O)[C@H]2[C@@H]1C(=O)NC[C@H](O)c1ccccc1)C(=O)OC`, the inhibition was 5.09% (inactive). The value for `CO[C@@H]1CN(C)C(=O)c2cc(NS(=O)(=O)c3cccc(F)c3)ccc2OC[C@@H](C)NC[C@@H]1C` was -3.7% (inactive). The value for `CC1CCN(C(=S)c2ccc(-c3ccc(Cl)cc3Cl)o2)CC1` was 17.1% (active); that for `COCC(=O)Nc1ccc2c(c1)C(=O)N(C)C[C@@H](OC)[C@H](C)CN(C(=O)c1cccnc1)[C@H](C)CO2` was 5.23% (inactive); that for `COc1ccccc1S(=O)(=O)N1CC[C@@H]2[C@H]1c1cc(-c3ccccc3)ccc1N[C@@H]2CO` was 2.02% (inactive). The value for `CO[C@@H]1CN(C)C(=O)c2ccc(NC(=O)Nc3ccccc3)cc2OC[C@H](C)N(C(=O)CC2CC2)C[C@@H]1C` was 6.27% (inactive). As for `COCC#Cc1ccc2c(c1)O[C@@H](CN(C)C(=O)Nc1ccccc1F)[C@H](C)CN([C@H](C)CO)S2(=O)=O`, the inhibition is 3.15% (inactive). As for `C[C@@H]1CN([C@H](C)CO)C(=O)c2cc(NC(=O)Nc3ccc4c(c3)OCO4)ccc2O[C@@H](C)CCCCO[C@@H]1CN(C)Cc1ccc2c(c1)OCO2`, the inhibition is 15.3% (active).

Turning to `COc1ccc(C2C3=C(CCCC3=O)N(CC(=O)O)C3=C2C(=O)CCC3)cc1`, the inhibition was -6.31% (inactive). The value for `CO[C@@H]1CN(C)C(=O)c2ccc(NC(=O)c3cccc(Oc4ccccc4)c3)cc2OC[C@H](C)NC[C@@H]1C` was 0.913% (inactive); that for `O=C(COC(=O)c1ccc([N+](=O)[O-])o1)NC12CC3CC(CC(C3)C1)C2` was -5.22% (inactive). The value for `Cc1ccc(S(=O)(=O)N(C)C[C@H]2OCCCC[C@@H](C)Oc3ccc(NS(C)(=O)=O)cc3C(=O)N([C@H](C)CO)C[C@@H]2C)cc1` was -1.35% (inactive); that for `Cc1ccc(N2CC(C(=O)Nc3ccc(S(=O)(=O)N4CCCC4)cc3)CC2=O)cc1C` (centres undefined) was -0.84% (inactive). With `CN1[C@@H]2c3ccc(-c4cccc(F)c4)c(=O)n3C[C@@H]2[C@@H](CO)[C@@H]1C(=O)NC1CCC1`, the inhibition was 1.95% (inactive). The value for `CCc1nnc(NS(=O)(=O)c2ccc(NC(=S)NC(=O)/C=C/c3cccs3)cc2)s1` was 9.43% (inactive); that for `O=C(C[C@@H]1CC[C@@H]2[C@H](COC[C@H](O)CN2S(=O)(=O)c2ccccc2)O1)N[C@H]1CCN(Cc2ccccc2)C1` was -3.32% (inactive). The value for `O=C1CN(Cc2ccc(F)cc2)C[C@H]2[C@@H](c3ccc(Br)cc3)[C@H](CO)N12` was 2.52% (inactive); that for `C[C@@H]1CN([C@@H](C)CO)C(=O)c2cccc(NC(=O)CCCCCC(=O)Nc3ccccc3N)c2O[C@H]1CN(C)C(=O)Nc1ccccc1` was -0.269% (inactive); that for `CCC(=O)Nc1ccc2c(c1)C(=O)N(C)C[C@@H](OC)[C@H](C)CN(Cc1cccnc1)[C@@H](C)CO2` was -0.588% (inactive). Consider `O=C(C[C@H]1C[C@H]2c3cc(NC(=O)C4CCC4)ccc3O[C@H]2[C@@H](CO)O1)NCc1ccc(Cl)cc1`, for which the inhibition was 0.855% (active). As for `N#C[C@H]1[C@@H](c2ccccc2C2=CCCCC2)[C@H](CO)N1C(=O)c1ccccn1`, the inhibition is 2.41% (inactive). Take `CCOC(=O)c1c(NC(=S)Nc2ccccc2C)sc2c1CCC2`: the inhibition was 22.8% (active).

With `Cc1cccc(-c2ccc(C3[C@@H]4CN(C(=O)Nc5ccc(C(F)(F)F)cc5)C[C@H]3N4)cc2)c1` (some centres undefined), the inhibition was 7.01% (inactive) and 16.1% (active). The value for `O=C(Nc1ccncc1)c1ccc(Cl)c([N+](=O)[O-])c1` was 31.2% (active); that for `COc1ccc(CNC(=O)COC(=O)c2ccc(C)c(S(=O)(=O)N3CCOCC3)c2)cc1OC` was -1.07% (inactive); that for `COc1cccc(S(=O)(=O)N[C@H]2CC[C@@H](CCN)O[C@H]2CO)c1` was 0.762% (inactive).

Regarding `C[C@H](CO)N1C[C@H](C)[C@H](CN(C)Cc2ccc3c(c2)OCO3)OCCCC[C@H](C)Oc2ccc(NC(=O)c3ccccc3)cc2C1=O`, the inhibition was 3.6% (inactive). The value for `Cc1cccc(OCCC(=O)Nc2ccccc2C(N)=O)c1` was -1.74% (inactive); that for `COc1cccc(S(=O)(=O)N(C)C[C@@H]2Oc3cc(C4=CCCCC4)ccc3S(=O)(=O)N([C@H](C)CO)C[C@H]2C)c1` was 37.3% (active); that for `COc1ccc2c3c(n(C)c2c1)[C@@H](CO)NCC31CCN(CC2CCCC2)CC1` was -0.874% (inactive).
